Compound activity: PubChem, several laboratories
IL1B NFkB inh: blocks IL-1B driven NFkB nuclear translocation in HUVEC cells; HUVEC IL-1B NFkB p65 nuclear translocation imaging; inhibition, % at 2 µM; 94,000 tested, 0.43% active; AID 796;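 active = inhibition above about 30% together with a positive call from visual inspection of the well image, limit read from the data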;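 note: nuclear over cytoplasmic p65 intensity ratio measured by imaging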
IL1B NFkB pot: enhances IL-1B driven NFkB nuclear translocation; HUVEC IL-1B NFkB p65 nuclear translocation imaging; activation, % at 2 µM; 94,000 tested, 0.3% active;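 active = activation above 40%, about the mean plus 3 SD, also judged a hit on visual image review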;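 note: percent activation is computed from the nuclear over cytoplasmic p65 intensity ratio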
Phagocyt inh: macrophage phagocytosis inhibition. 110,000 tested, 0.07% active. inhibition, % at 5 µM. J774A.1 macrophage IgG-bead phagocytosis, imaging;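 active = inhibition above the mean of the plate negative controls plus 5 SD, cut at about 13% in these data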;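 note: phagocytic index as fraction of beads internalized from green versus red external bead signal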
IL1B cytotox: toxic to HUVEC cells under IL-1B stimulation. HUVEC cell count loss, Hoechst imaging, IL-1B stimulated. AID 845. cell count reduction, % at 2 µM. 94,000 tested, 0.41% active;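 active = cell count reduction more than 3 SD above the screen-wide mean, cut at about 70% in these data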
PTK2B oligo ant: blocks oligomerization of human Pyk2 in cells; Q14289; Q293 cells, Pyk2 FERM NanoBiT luminescence; stronger effect = lower value; z-score (the deposit names both 25 µM and 10 µM); 99,000 tested, 0.83% active; AID 1347419;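 active = Z-score of -3 or lower, scaled per plate to the spread of control and sample wells; inactive = z-score above -3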;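 note: negative z-score means lost luminescence so less FERM oligomerization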
Numbers stand for hits; . = inactive; / = no result shown; [ ] = remark or other dose. The list is not random: actives were taken first. Their share in the collection is about 1.4%.

SMILES | IL1B NFkB inh | IL1B NFkB pot | Phagocyt inh | IL1B cytotox | PTK2B oligo ant
Cc1ccc(N2C(=O)C3C(C(=O)c4ccccc4)=NN(c4ccccc4)C3C2=O)cc1 (stereo not drawn) | / | / | . | / | .
Cc1ccc2cccc(S(=O)(=O)N3CCN(c4cccc(Cl)c4)CC3)c2n1 | . | . | . | . | -3.1
Cc1onc(-c2c(Cl)cccc2Cl)c1C(=O)NCC1CCCO1 (stereo not drawn) | . | . | . | . | .
FC(F)(F)c1nc(-c2ccncc2)ncc1-c1nnnn1-c1ccccc1 | . | . | . | . | .
CCOc1cc(/C=C2/SC(=Nc3ccccc3)N(Cc3cccnc3)C2=O)ccc1OCC#N | . | . | . | . | -3.6
CCOC(=O)Cc1csc(NC(=O)COc2ccc(N(C)S(=O)(=O)c3ccc(C)cc3)cc2)n1 | . | . | . | . | -3.9
O=S(=O)(Nc1cccnc1Cl)c1ccc2c(c1)OCCO2 | . | . | / | . | .
Cc1onc(-c2ccccc2Cl)c1C(=O)NCCN1CCOCC1 | . | . | . | . | .
CC1CC(C)(C)CC2(C1)NC(=O)N(CC(=O)NCC(c1ccco1)N1CCCCC1)C2=O (stereo not drawn) | 35 | . | . | . | .
O=C(CN1CCCCC1)N1CCCc2ccccc21 | . | . | . | . | .
CC(OC(=O)c1ccncc1)C(=O)Nc1cc(S(=O)(=O)N2CCCCC2)ccc1Cl (stereo not drawn) | / | / | . | / | /
O=C(CN1CCCCC1)Nc1ccc(F)c(Cl)c1 | / | / | . | / | .
Cc1ccc(S(=O)(=O)/N=C(\N)Nc2nc(C)c3cc(C)c(C)cc3n2)cc1 | . | . | . | . | .
O=C(OCC(=O)N1CCCC1)c1cncc(Br)c1 | 98 | . | . | 88 | .
COc1ccc(C(c2nnnn2C2CCCC2)N2CCC(C)CC2)cc1 (stereo not drawn) | . | . | . | . | .
Cc1csc(NC(=O)CSc2nsc(SCC(=O)Nc3nc(C)cs3)c2C#N)n1 | . | . | . | . | -4.41
CC1=NN(C(=O)Cc2ccc([N+](=O)[O-])cc2)C(O)(c2ccccc2)C1 (stereo not drawn) | . | . | . | . | .
CCCCn1c(-c2ccsc2)nc2c1c(=O)[nH]c(=O)n2CCC | . | . | . | . | .
CCN(CCN(C)C)C(=O)Cn1ncc2c1-c1cc(C)ccc1OC2 | . | . | . | . | /
S=C(Nc1ccc(N2CCOCC2)cc1)Nc1ccc2nc(-c3ccco3)c(-c3ccco3)nc2c1 | 45 | . | . | . | .
Cc1csc(N2CCc3ccccc32)n1 | . | . | . | . | .
Cc1ccc(C(=O)Nc2ccc(O)cc2C(=O)O)cc1 | . | . | . | . | .
Cc1ccc(Nc2nc(-c3c(C)nc4ccccn34)cs2)cc1 | 34 | . | / | . | .
Cc1c(C(=O)NCCc2ccccc2)oc2ccc(S(=O)(=O)N3CCC4(CC3)OCCO4)cc12 | . | . | / | . | .
Cc1ccc(-c2cc(-c3nnc(SCC(=O)NCC(C)C)n3N)c3ccccc3n2)cc1 | . | 42.8 | . | . | .
SMILES | IL1B NFkB inh | IL1B NFkB pot | Phagocyt inh | IL1B cytotox | PTK2B oligo ant
O=C(CCNS(=O)(=O)c1cccs1)N1CCc2ccccc2C1 | 99 | . | / | . | .
O=C(COC(=O)c1ccncc1)Nc1cc(Cl)ccc1Cl | . | . | . | . | .
CCCOc1ccc([N+](=O)[O-])cc1C1NC(=S)NC(c2ccccc2)=C1C(=O)OCC (stereo not drawn) | . | . | / | . | -4.1
COc1cccc(N(C(=O)Cn2nnc(-c3cccs3)n2)C(C(=O)NC(C)C)c2ccc(C)o2)c1 (stereo not drawn) | . | . | / | . | -3.5
CC(OC1=CC(=O)CCC1)C(=O)c1ccccc1 (stereo not drawn) | . | . | 187 | . | .
OCc1ccccc1CNCc1ccccc1 | . | . | . | . | .
COc1ccccc1-n1c(SCC(=O)Nc2cccc3ccccc23)nc(O)cc1=O | . | . | 190.4 | . | .
CC(C)CN1C(=O)c2ccccc2C1(O)Cc1ccccc1 (stereo not drawn) | . | . | / | . | .
O=C1c2ccccc2C(O)(Cc2ccccc2)N1C1CCCCC1 (stereo not drawn) | 37 | . | . | 92 | /
Cc1ccc(Nc2nc(-c3c(C)nc4ncccn34)cs2)cc1 | . | . | / | . | .
O=S(=O)(NCCSCc1c(Cl)cccc1Cl)c1ccc2c(c1)OCCO2 | . | . | . | . | -4.3
CCOc1ccc(-c2cc(CCCC(=O)NCCc3ccccc3)no2)cc1 | . | . | . | . | .
CCOC(=O)C(Cc1ccccc1)NC(C)=O (stereo not drawn) | . | . | . | 92 | .
CC(=O)C1=C(C)NC(SCC(=O)Nc2nccs2)=C(C#N)C1c1ccccc1Cl (stereo not drawn) | / | / | . | / | /
COc1ccc(NC(=O)CSc2nc(O)cc(=O)n2-c2ccccc2OC)cc1 | . | . | . | . | .
Cc1cccc(C)c1Nc1nnc(SCc2cc([N+](=O)[O-])cc3c2OCOC3)s1 | . | . | . | . | .
COc1cccc2c3c(c(C)nc12)CC(C)O3 (stereo not drawn) | . | . | . | . | .
COc1cc(C(C(=O)NC(C)(C)C)N(C(=O)CNC(=O)c2cccs2)c2ccccc2)cc(OC)c1OC (stereo not drawn) | . | . | . | . | .
O=C(CSc1nnc(NCc2ccccc2)s1)N1CCOCC1 | / | / | . | / | .
CC(NC(=O)NC(N)=O)(C(F)(F)F)C(F)(F)F | . | 41 | / | . | .
Cc1ccc(/C=C/C2=Cc3c(sc(NC(=O)CSc4n[nH]c(N)n4)c3C#N)C(C)(C)C2)o1 | 50 | . | / | . | /
Cc1cccc(NC(=O)c2cc(NC(=O)c3ccccc3)ccc2N2CCCCC2)c1 | . | . | . | . | .
CCN1CCN(CCCNC(=O)c2cc3cc4ccc(OC)cc4nc3o2)CC1 | . | . | / | . | .
COc1ccc2c(c1)c1ncn(CCN3CCCC3)c(=O)c1n2C | . | . | . | . | .
CN(C)C(=O)Nc1ccc(F)cc1F | . | . | . | . | .
SMILES | IL1B NFkB inh | IL1B NFkB pot | Phagocyt inh | IL1B cytotox | PTK2B oligo ant
O=S(=O)(c1cccs1)N1CCN(c2ccccn2)CC1 | . | . | / | . | .
Cc1ccc(C)c(N2CCN(S(=O)(=O)c3ccc4c(c3)OCCO4)CC2)c1 | . | . | . | . | -3.9
C=CCn1c2ccccc2c2nnc(SCN3C(=O)c4ccccc4C3=O)nc21 | . | . | / | . | .
CC(Sc1nc2ccccc2n1C)C(=O)NC(c1ccccc1)c1ccccc1 (stereo not drawn) | . | . | / | . | -4.04
Cc1onc(-c2c(F)cccc2Cl)c1C(=O)NCC1COc2ccccc2O1 (stereo not drawn) | . | . | 16[artifact] | . | .
CCc1cccc(CC)c1N1C(=O)c2cc(N3CCOCC3)c([N+](=O)[O-])cc2C1=O | / | / | . | / | /
C=CCn1c2ccccc2c2nnc(SCCCn3c(=O)[nH]c4ccccc43)nc21 | . | . | . | . | -3.9
